This passage reports Potency and outcome results from PubChem BioAssay (Tox21).

Molecules are shown by their SMILES. Results filed as inconclusive are left out. Some structures have more than one record in an assay (separate samples or runs), and their calls can disagree. Calls of active or inactive are those of the source. Unless noted, calls follow the shape of the dose curve; as a rule, active = well fitted curve in the direction sought with a large enough effect in the repeat runs; inconclusive = weak or mixed curves; inactive = no such curve, though single readings can be large; an effect the other way counts as inactive or inconclusive.

Assay [1] in a line: qHTS assay to identify small molecule agonists of the vitamin D receptor (VDR) signaling pathway - cell viability counter screen (AID 743224). Also: series mostly up to about 63 µM; nearly all actives have a fitted effect of over 50% in size. The gist of the method:
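VDR-bla cell line, quantitative HTS format; 16 h compound incubation (37C, 5% CO2); ATP-based CellTiter-Glo luminescence measured in the reporter assay wells.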
(In general: In qHTS, concentration-response curves come from the screen itself.)

A short description of assay [2]: qHTS assay to identify small molecule antagonists of the vitamin D receptor (VDR) signaling pathway - cell viability counter screen (AID 743225). Also: nearly all actives have a fitted effect of over 50% in size. In short, it runs like this: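 VDR-bla HEK 293T cells, 4 h pre-incubation at 37C, then compound plus 1-alpha,25-dihydroxyvitamin D3 (3 nM final) for 16 h. After the beta-lactamase FRET read, CellTiter-Glo was added to the same wells; luminescence after 30 min at room temperature.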

Assay [3] can be described thus: qHTS assay to identify small molecule agonists of the NFkB signaling pathway (AID 1159509; active = well fitted curve in the direction sought with a large enough effect in the signal ratio in the repeat runs, not every such curve was filed as active; the % refers to the signal ratio; also: series mostly up to about 61 µM). The gist of the method:
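After overnight attachment, reporter cells received test compounds, DMSO or positive controls and were incubated 5 hr at 37 C. FRET substrate was then added for 1.5 hr at room temperature before dual-emission fluorescence reading.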

The nature of assay [4]: qHTS assay to identify small molecule agonists of the endoplasmic reticulum stress response signaling pathway (AID 1159516; active = well fitted activation curve with a large enough effect in the signal ratio in the repeat runs, not every such curve was filed as active; the % refers to the signal ratio). The gist of the method:
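ER stress element reporter (bla) in HeLa. 1,500 cells/well, overnight attachment; 5 hr compound; 2 hr RT substrate; dual-emission fluorescence.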

Assay [5] can be described thus: qHTS assay to identify small molecule agonists of the endoplasmic reticulum stress response signaling pathway - cell viability counter screen (AID 1159517; calls by dose curve;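 also: HeLa cells carrying an ER stress response element beta-lactamase reporter; series mostly up to about 61 µM; nearly all actives have a fitted effect of over 50% in size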). The gist of the method: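 Counter-screen wells were identical to the reporter wells. Cells were plated at 1,500 per well and dosed for 5 hr, then read for luminescence 30 min after CellTiter-Glo addition.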
Assay [6] can be described thus: qHTS assay to identify small molecule antagonists of the retinoid-related orphan receptor gamma (ROR-gamma) signaling pathway - cell viability counter screen (AID 1159520). Also: nearly all actives have a fitted effect of over 50% in size. The gist of the method:
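Tet-on ROR gamma CHO cells were given compounds for 2 hr, then doxycycline hyclate at 1 uM final, and incubated 16 hr at 37 C. Viability was measured as ATP content by CellTiter-Glo luminescence.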

The target in assay [7] is Nuclear receptor ROR-gamma (Homo sapiens) (UniProt P51449). Description: qHTS assay to identify small molecule antagonists of the retinoid-related orphan receptor gamma (ROR-gamma) signaling pathway (AID 1159521; also: nearly all actives have a fitted effect of over 50% in size; also: potency is read from the fitted curve at half-maximal effect). In short, it runs like this: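 Tet-on RORγ CHO cells carrying a ROR response element–luciferase reporter were pretreated with compounds for 2 h, then induced with 1 uM (final) doxycycline hyclate for 16 h at 37 C. Antagonism was read as decreased ONE-Glo luminescence.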

Assay [8] can be described thus: qHTS assay to identify small molecule agonists of the AP-1 signaling pathway - cell viability counter screen (AID 1159525; calls by dose curve; also: nearly all actives have a fitted effect of over 55% in size). In short, it runs like this: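 AP-1-bla ME-180 cells in Opti-MEM with 0.5% dialyzed FBS, compound exposure 5 h at 37 C in 15-point titration. Viability read in the same wells as ATP content by CellTiter-Glo luminescence, normalised to tetra-n-octylammonium bromide and DMSO controls.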

A short description of assay [9]: qHTS assay to identify small molecule agonists of the AP-1 signaling pathway (AID 1159526; calls by dose curve).

Turning to `CCCSc1ccc2nc(NC(=O)OC)[nH]c2c1`, the Potency entry in [1], in assay [6], in assay [7] and in assay [8] was “inactive” in each case. For the same compound, the result in assay [2], in assay [3], in [4], in assay [5] and in assay [9] was inactive.

As to `FC(F)(F)c1ccc(Cl)c(Cl)c1`, the Potency entry in assay [1], in assay [6], in [7] and in [8] was “inactive” in each case. Further, the compound was classed as inactive in assay [2], in assay [3], in [4], in [5] and in [9].

Take `CCCCC(CC)COC(=O)CCCCC(=O)OCC(CC)CCCC` (centres undefined): the Potency result in assay [1], in [6], in assay [7] and in [8] was “inactive” each time. The compound was called inactive in [2], in assay [3], in [4], in [5] and in assay [9].

With `CC(C)c1ccc(S(=O)(=O)O)cc1`, the Potency result in [1], in assay [6], in assay [7] and in assay [8] was “inactive” throughout. In addition, the compound was called inactive in [2], in assay [3], in [4], in assay [5] and in [9].

`O=C(O)CCCCCCCCCCC(=O)O`: the Potency entry in [1], in assay [6], in [7] and in assay [8] was “inactive” each time. Further, the call in [2], in [3], in [4], in assay [5] and in assay [9] was inactive.

On to `CCCCCC/C(C=O)=C\c1ccccc1`, for which the Potency result in assay [1], in assay [6], in [7] and in [8] was “inactive” throughout. The compound was classed as inactive in [2], in assay [3], in [4], in assay [5] and in [9].

As for `CC1=CCC2CC1C2(C)C` (centres undefined), the Potency entry in assay [1], in assay [6], in assay [7] and in assay [8] was “inactive” throughout. Besides, the compound was classed as inactive in [2], in assay [3], in [4], in assay [5] and in assay [9].

With `c1c[nH]cn1`, the Potency entry in assay [1], in assay [6], in assay [7] and in assay [8] was “inactive” in each case. Also, the call in [2], in [3], in [4], in [5] and in assay [9] was inactive.

As to `O=c1[nH]c(=O)n([C@H]2CCCO2)cc1F`, the Potency result in assay [1], in assay [6] and in [8] was “inactive” each time. The result in assay [2], in assay [3], in assay [4], in assay [5] and in [9] was inactive.

For `C/C=C1/CC2C=CC1C2` (centres undefined), the Potency entry in [1], in assay [6] and in assay [8] was “inactive” throughout. Besides, the call in assay [2], in assay [4], in [5] and in assay [9] was inactive.

Regarding `CCCCCCCCCCCCOCCO`, the Potency entry in assay [1], in assay [6], in assay [7] and in assay [8] was “inactive” in each case. For the same compound, the outcome in assay [2], in assay [3], in assay [4], in assay [5] and in assay [9] was inactive.

With `CC(=O)c1ccccc1`, the Potency result in [1], in assay [6] and in assay [8] was “inactive” each time. Moreover, the compound was called inactive in [2], in assay [3], in assay [4], in assay [5] and in assay [9].

Turning to `CC(=O)Nc1cccc(O)c1`, the Potency result in assay [1], in [6] and in assay [8] was “inactive” in each case. The compound was classed as inactive in assay [2], in [3], in [4], in [5] and in assay [9].

As for `O=C(O)c1ccc(C(=O)O)cc1`, the Potency result in [1], in assay [6], in assay [7] and in assay [8] was “inactive” throughout. Further, the outcome in assay [2], in assay [3], in [4], in assay [5] and in assay [9] was inactive.

As for `C#C[C@]1(O)CC[C@H]2[C@@H]3CCC4=CC(=O)CC[C@@H]4[C@H]3CC[C@@]21C`, the Potency entry in assay [1], in [6] and in assay [8] was “inactive” in each case. Also, the compound was called inactive in assay [2], in assay [3], in [4], in assay [5] and in assay [9]. Further, the Potency in assay [7] was 30.6 µM (active).

For `C#CCN(C)Cc1ccccc1`, the Potency entry in assay [1], in assay [6] and in [8] was “inactive” in each case. The call in assay [2], in assay [3], in assay [4], in assay [5] and in [9] was inactive.

On to `C[Si](O[Si](C)(C)C)O[Si](C)(C)C`, for which the Potency result in assay [1], in [6], in [7] and in assay [8] was “inactive” in each case. For the same compound, the call in assay [2], in assay [3], in assay [4], in assay [5] and in [9] was inactive.

For the compound `Oc1cccc2ccccc12`, the Potency entry in assay [1], in [6], in [7] and in [8] was “inactive” each time. Further, the outcome in assay [2], in assay [3], in assay [4], in assay [5] and in assay [9] was inactive.

Consider `CCCCCCCCCCCCS`, for which the Potency entry in [1], in assay [6], in [7] and in assay [8] was “inactive” each time. Besides, the outcome in assay [2], in assay [3], in assay [4], in assay [5] and in [9] was inactive.

For the compound `CC1CCC2CC1C2(C)C` (centres undefined), the Potency entry in assay [1], in [6], in assay [7] and in assay [8] was “inactive” in each case. In addition, the result in [2], in assay [3], in [4], in assay [5] and in assay [9] was inactive.

For `CC(C)(C)[C@@H](O)[C@@H](Cc1ccc(Cl)cc1)n1cncn1`, the Potency entry in assay [1], in [6], in assay [7] and in assay [8] was “inactive” throughout. The compound was classed as inactive in [2], in [3], in [4], in [5] and in assay [9].

Regarding `C=C(C)C(=O)Nc1ccc(Cl)c(Cl)c1`, the Potency entry in assay [1], in assay [6], in assay [7] and in [8] was “inactive” throughout. The result in assay [2], in [3], in assay [4], in assay [5] and in assay [9] was inactive.

As to `OCc1cccnc1`, the Potency result in assay [1], in assay [6], in [7] and in [8] was “inactive” throughout. Further, the result in [2], in [4], in assay [5] and in assay [9] was inactive.

In the case of `COc1ccc(Nc2ccccc2)c(C)c1`, the Potency result in assay [1], in [6], in assay [7] and in assay [8] was “inactive” throughout. Further, the compound was called inactive in assay [2], in assay [3], in [4], in [5] and in [9].

As for `c1ccc(OCCOc2ccccc2)cc1`, the Potency result in assay [1], in assay [6], in [7] and in assay [8] was “inactive” each time. Moreover, the compound was called inactive in assay [2], in assay [3], in assay [4], in assay [5] and in [9].

As for `OCCOCCN1CCN(C2=Nc3ccccc3Sc3ccccc32)CC1`, the Potency result in assay [1], in [6] and in [8] was “inactive” each time. Moreover, the call in assay [2], in assay [3], in [4], in assay [5] and in assay [9] was inactive.

In the case of `CN(C)CCOCCN(C)C`, the Potency entry in [1], in assay [6], in assay [7] and in [8] was “inactive” each time. Besides, the result in assay [2], in assay [3], in assay [4], in [5] and in [9] was inactive.

`CCCCOC(=O)COc1ccc(Cl)cc1Cl`: the Potency result in assay [1], in [6] and in [8] was “inactive” throughout. Further, the compound was called inactive in assay [2], in assay [3], in assay [4], in assay [5] and in assay [9]. Besides, the Potency in [7] is 19.5 µM (active) and inactive.
